Measured values published in ChEMBL document CHEMBL2218924, “A broad activity screen in support of a chemogenomic map for kinase signalling research and drug discovery” (Biochem J, 2013).

Tests used:
[1] = biological target: T1, Tyrosine-protein kinase ITK/TSK (Homo sapiens) (UniProt Q08881); settings: at 10 µM
T1 sequence (whole entry): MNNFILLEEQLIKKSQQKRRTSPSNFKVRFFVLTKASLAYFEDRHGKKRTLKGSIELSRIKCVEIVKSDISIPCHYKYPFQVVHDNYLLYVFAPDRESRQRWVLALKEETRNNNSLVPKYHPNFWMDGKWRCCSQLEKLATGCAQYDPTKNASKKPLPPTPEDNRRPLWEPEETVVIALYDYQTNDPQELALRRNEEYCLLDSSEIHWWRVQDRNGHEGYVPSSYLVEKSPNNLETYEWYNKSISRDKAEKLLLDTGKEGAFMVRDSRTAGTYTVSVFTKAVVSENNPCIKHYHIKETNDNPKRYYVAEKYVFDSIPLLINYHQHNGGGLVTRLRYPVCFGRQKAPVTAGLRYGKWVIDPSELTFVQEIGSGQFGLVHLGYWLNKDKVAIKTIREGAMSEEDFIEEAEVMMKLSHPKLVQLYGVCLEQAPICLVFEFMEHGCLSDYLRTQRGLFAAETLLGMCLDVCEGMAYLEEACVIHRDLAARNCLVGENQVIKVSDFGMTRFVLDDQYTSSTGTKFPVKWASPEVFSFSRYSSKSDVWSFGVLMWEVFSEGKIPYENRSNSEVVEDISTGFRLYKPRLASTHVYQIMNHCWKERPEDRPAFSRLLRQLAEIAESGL

[2] = biological target: Tyrosine-protein kinase JAK2 (Homo sapiens) (UniProt O60674); settings: at 1 µM
[3] = biological target: Tyrosine-protein kinase JAK2 (Homo sapiens) (UniProt O60674); settings: at 10 µM
[4] = biological target: T2, Tyrosine-protein kinase JAK3 (Homo sapiens) (UniProt P52333); settings: at 1 µM
T2 sequence (whole entry): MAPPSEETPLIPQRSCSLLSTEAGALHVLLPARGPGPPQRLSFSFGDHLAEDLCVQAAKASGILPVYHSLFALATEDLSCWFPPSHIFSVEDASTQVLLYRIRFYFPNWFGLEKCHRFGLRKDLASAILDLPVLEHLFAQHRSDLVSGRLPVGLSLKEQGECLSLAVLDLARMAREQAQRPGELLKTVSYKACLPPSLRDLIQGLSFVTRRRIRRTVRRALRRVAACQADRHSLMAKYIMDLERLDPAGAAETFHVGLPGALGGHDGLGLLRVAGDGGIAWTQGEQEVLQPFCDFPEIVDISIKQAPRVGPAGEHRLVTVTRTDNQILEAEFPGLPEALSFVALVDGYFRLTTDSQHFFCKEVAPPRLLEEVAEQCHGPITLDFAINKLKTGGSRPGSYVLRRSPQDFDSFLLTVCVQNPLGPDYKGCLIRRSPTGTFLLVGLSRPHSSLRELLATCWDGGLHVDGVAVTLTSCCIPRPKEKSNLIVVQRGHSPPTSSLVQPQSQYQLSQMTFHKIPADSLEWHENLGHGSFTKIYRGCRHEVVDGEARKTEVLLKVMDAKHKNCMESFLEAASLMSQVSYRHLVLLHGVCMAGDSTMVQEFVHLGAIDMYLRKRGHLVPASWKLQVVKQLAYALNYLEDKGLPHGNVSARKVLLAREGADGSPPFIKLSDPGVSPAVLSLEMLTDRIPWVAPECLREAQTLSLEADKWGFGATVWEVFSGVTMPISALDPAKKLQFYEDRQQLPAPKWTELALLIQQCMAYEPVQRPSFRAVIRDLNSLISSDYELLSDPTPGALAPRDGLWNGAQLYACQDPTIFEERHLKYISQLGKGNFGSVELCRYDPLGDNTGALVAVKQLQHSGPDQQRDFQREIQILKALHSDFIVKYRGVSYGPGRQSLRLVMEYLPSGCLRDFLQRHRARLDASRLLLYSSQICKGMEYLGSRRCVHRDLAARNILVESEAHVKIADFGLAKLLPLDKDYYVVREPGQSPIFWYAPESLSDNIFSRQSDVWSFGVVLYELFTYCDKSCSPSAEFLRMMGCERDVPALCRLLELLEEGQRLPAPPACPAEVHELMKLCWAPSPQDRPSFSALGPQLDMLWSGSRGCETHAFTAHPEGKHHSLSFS

[5] = biological target: T2, Tyrosine-protein kinase JAK3 (Homo sapiens); settings: at 10 µM
[6] = biological target: Mitogen-activated protein kinase 8 (Homo sapiens) (UniProt P45983); settings: at 10 µM
[7] = biological target: Mitogen-activated protein kinase 9 (Homo sapiens) (UniProt P45984); settings: at 1 µM
[8] = biological target: Mitogen-activated protein kinase 9 (Homo sapiens) (UniProt P45984); settings: at 10 µM
[9] = biological target: Mitogen-activated protein kinase 10 (Homo sapiens) (UniProt P53779); settings: at 1 µM
[10] = biological target: Mitogen-activated protein kinase 10 (Homo sapiens) (UniProt P53779); settings: at 10 µM
[11] = biological target: Vascular endothelial growth factor receptor 2 (Homo sapiens) (UniProt P35968); settings: at 1 µM
[12] = biological target: Vascular endothelial growth factor receptor 2 (Homo sapiens) (UniProt P35968); settings: at 10 µM
[13] = biological target: LIM domain kinase 1 (Homo sapiens) (UniProt P53667); settings: at 1 µM
[14] = biological target: LIM domain kinase 1 (Homo sapiens) (UniProt P53667); settings: at 10 µM
[15] = biological target: T3, Serine/threonine-protein kinase STK11 (Homo sapiens) (UniProt Q15831); settings: at 1 µM
T3 sequence (whole entry): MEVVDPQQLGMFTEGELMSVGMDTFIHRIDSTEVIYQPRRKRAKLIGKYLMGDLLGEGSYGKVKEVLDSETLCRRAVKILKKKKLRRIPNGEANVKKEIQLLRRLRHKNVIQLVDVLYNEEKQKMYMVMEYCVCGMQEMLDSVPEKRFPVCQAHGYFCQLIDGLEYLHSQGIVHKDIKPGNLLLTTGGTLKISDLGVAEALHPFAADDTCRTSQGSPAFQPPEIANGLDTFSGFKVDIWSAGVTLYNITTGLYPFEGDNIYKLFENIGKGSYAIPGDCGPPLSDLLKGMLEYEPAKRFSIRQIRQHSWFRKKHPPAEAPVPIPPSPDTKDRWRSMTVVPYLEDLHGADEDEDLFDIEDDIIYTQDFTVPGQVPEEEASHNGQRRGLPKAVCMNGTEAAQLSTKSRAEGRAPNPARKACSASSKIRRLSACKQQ

[16] = biological target: T3, Serine/threonine-protein kinase STK11 (Homo sapiens); settings: at 10 µM
[17] = biological target: Serine/threonine-protein kinase 10 (Homo sapiens) (UniProt O94804); settings: at 1 µM
[18] = biological target: Serine/threonine-protein kinase 10 (Homo sapiens) (UniProt O94804); settings: at 10 µM
[19] = biological target: Tyrosine-protein kinase Lck (Homo sapiens) (UniProt P06239); settings: at 1 µM
[20] = biological target: Mitogen-activated protein kinase 8 (Homo sapiens) (UniProt P45983); settings: at 1 µM

Chain of Tyrosine-protein kinase JAK2 (Homo sapiens) (O60674 whole entry): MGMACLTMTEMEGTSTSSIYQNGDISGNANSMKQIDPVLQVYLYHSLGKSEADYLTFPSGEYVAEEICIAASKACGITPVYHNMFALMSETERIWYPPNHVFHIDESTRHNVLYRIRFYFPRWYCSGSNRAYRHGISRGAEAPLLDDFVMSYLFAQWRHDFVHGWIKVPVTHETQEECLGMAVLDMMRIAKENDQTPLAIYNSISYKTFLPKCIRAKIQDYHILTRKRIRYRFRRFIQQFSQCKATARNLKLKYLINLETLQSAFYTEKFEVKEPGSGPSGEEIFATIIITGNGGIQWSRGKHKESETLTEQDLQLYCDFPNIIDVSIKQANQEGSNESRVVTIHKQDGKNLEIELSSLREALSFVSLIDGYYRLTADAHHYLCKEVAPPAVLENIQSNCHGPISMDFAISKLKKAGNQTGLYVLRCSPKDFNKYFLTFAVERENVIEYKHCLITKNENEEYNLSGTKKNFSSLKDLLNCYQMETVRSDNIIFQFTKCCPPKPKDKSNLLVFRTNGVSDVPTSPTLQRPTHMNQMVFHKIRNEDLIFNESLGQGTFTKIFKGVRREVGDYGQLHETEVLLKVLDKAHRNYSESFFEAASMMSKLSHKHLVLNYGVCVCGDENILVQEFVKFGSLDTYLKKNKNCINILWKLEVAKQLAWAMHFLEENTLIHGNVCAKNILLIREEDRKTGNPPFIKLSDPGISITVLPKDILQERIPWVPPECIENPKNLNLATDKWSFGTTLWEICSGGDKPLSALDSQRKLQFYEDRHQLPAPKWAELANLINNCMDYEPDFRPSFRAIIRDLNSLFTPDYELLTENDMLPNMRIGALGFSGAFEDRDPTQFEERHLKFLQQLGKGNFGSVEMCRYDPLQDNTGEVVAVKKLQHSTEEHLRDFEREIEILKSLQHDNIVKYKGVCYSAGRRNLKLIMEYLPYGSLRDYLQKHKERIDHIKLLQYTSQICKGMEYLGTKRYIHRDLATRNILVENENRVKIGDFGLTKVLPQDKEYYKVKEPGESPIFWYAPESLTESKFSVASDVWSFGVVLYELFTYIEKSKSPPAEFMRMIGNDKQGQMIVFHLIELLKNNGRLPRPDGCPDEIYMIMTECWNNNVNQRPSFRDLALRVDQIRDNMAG
Chain of Mitogen-activated protein kinase 9 (Homo sapiens) (P45984 whole entry, looked up): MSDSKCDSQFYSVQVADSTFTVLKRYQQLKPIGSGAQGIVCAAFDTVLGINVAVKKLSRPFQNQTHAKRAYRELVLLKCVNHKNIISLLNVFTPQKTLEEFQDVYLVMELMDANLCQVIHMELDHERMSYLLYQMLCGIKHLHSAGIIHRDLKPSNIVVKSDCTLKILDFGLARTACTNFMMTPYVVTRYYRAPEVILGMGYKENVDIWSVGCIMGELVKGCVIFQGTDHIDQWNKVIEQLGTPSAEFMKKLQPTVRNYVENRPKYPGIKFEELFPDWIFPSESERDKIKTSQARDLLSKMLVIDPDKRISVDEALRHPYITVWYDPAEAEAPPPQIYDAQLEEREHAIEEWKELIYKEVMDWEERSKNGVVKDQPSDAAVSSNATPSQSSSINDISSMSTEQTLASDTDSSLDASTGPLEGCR
Chain of LIM domain kinase 1 (Homo sapiens) (P53667 whole entry, looked up, the tested form may be a part): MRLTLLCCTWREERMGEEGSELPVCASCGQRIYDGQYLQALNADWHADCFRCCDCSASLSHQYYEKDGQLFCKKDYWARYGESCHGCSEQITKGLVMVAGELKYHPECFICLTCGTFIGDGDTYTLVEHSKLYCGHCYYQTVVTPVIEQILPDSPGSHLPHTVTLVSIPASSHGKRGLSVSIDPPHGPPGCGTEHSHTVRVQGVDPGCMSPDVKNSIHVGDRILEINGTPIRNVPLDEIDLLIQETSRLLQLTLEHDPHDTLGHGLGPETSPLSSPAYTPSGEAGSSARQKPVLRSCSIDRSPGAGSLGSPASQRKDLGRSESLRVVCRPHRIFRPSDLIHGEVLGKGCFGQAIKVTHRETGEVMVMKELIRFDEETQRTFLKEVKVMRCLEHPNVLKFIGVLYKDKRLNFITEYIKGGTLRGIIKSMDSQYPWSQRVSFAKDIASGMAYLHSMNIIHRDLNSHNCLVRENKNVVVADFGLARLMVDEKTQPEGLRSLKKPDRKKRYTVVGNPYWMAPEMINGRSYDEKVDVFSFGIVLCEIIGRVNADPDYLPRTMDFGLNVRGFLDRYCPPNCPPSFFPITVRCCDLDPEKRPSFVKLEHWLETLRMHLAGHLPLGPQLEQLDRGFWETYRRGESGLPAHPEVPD
Chain of Mitogen-activated protein kinase 8 (Homo sapiens) (P45983 whole entry): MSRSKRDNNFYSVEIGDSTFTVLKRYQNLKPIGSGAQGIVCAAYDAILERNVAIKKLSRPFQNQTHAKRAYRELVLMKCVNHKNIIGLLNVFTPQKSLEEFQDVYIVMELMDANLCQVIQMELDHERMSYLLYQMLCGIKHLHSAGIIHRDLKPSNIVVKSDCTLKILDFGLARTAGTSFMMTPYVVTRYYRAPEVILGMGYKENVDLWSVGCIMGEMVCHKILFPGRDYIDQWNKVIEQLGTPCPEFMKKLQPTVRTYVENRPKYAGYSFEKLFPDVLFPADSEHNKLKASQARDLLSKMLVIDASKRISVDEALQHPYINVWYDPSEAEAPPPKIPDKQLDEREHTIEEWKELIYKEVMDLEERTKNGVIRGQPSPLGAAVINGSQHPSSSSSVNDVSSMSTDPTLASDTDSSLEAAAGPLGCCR
Chain of Serine/threonine-protein kinase 10 (Homo sapiens) (O94804 whole entry, looked up): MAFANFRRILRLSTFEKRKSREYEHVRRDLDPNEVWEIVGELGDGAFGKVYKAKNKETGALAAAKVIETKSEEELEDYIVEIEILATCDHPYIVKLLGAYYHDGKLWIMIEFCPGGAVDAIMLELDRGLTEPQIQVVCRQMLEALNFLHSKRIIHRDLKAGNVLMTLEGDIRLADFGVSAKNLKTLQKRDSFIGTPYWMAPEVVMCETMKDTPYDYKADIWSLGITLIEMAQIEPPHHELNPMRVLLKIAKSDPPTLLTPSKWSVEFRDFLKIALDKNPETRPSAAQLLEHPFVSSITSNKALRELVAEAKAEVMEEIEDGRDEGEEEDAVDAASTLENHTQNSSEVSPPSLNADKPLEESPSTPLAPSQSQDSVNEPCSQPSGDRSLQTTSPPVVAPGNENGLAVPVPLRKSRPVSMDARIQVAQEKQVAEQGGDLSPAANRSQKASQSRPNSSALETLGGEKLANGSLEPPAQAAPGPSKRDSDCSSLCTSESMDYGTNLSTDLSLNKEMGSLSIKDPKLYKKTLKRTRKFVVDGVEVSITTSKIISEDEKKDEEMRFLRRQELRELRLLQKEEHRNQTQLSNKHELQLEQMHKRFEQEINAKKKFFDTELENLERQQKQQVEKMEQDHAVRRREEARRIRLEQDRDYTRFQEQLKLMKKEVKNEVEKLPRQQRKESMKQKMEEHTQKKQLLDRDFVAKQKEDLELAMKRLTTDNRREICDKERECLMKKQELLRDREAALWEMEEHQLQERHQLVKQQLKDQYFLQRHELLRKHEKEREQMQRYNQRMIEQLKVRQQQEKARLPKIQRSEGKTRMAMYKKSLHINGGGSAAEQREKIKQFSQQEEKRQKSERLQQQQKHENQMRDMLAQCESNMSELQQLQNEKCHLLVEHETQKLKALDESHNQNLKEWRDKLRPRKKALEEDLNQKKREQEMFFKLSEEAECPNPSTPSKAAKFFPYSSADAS
Chain of Vascular endothelial growth factor receptor 2 (Homo sapiens) (P35968 whole entry, the tested form may be a part): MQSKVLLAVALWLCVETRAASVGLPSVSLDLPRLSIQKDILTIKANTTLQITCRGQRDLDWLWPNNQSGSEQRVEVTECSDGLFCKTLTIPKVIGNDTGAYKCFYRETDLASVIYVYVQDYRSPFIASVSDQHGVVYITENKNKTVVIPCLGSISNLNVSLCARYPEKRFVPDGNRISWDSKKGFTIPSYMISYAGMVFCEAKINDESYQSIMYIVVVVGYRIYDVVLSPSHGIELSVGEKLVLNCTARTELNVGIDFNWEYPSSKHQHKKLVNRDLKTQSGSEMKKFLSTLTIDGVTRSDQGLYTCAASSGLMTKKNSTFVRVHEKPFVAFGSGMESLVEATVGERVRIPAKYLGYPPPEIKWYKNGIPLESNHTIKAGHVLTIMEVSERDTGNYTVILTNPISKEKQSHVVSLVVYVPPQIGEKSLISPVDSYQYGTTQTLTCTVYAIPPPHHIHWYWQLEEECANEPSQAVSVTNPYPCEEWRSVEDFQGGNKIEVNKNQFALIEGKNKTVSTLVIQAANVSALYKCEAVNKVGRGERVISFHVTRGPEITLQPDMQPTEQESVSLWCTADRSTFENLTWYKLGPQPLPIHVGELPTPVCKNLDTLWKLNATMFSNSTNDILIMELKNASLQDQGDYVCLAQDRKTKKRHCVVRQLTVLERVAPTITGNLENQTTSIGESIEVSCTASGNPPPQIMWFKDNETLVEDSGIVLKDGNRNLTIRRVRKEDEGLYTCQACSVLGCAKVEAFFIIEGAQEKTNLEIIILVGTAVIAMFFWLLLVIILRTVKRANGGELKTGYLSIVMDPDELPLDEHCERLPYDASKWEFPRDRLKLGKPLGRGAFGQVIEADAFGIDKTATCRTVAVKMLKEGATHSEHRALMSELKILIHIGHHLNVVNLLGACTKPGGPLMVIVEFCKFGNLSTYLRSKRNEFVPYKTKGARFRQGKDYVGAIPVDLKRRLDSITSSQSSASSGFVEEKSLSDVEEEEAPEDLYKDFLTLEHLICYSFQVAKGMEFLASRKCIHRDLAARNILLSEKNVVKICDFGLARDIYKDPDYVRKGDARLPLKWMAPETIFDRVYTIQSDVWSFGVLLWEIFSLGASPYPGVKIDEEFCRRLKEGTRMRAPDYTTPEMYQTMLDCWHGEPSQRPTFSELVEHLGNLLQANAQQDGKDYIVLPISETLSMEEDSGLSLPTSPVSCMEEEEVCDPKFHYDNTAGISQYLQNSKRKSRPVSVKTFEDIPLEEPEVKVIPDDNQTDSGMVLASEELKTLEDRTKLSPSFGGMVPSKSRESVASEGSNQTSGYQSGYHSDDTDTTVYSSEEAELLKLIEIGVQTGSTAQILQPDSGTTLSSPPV

## CC(C)c1nn(-c2c(Cl)cccc2Cl)c2nc(Cc3ccc(OCCO)cc3)[nH]c(=O)c12
[1]
  residual activity: 96%
[2]
  residual activity: 85%
[3]
  residual activity: 100%
[4]
  residual activity: 103%
[5]
  residual activity: 106%
[6]
  residual activity: 94%
[7]
  residual activity: 99%
[8]
  residual activity: 86%
[9]
  residual activity: 81%
[10]
  residual activity: 29%
[11]
  residual activity: 98%
[12]
  residual activity: 89%
[13]
  residual activity: 102%
[14]
  residual activity: 84%
[15]
  residual activity: 90%
[16]
  residual activity: 48%
[17]
  residual activity: 55%
[18]
  residual activity: 55%
[19]
  residual activity: 104%

## O=c1cc(N2CCNCC2)oc2c(-c3ccccc3)cccc12
[1]
  residual activity: 93%
[3]
  residual activity: 101%
[4]
  residual activity: 94%
[5]
  residual activity: 78%
[6]
  residual activity: 84%
[8]
  residual activity: 97%
[9]
  residual activity: 73%
[10]
  residual activity: 89%
[11]
  residual activity: 100%
[12]
  residual activity: 89%
[13]
  residual activity: 92%
[14]
  residual activity: 86%
[15]
  residual activity: 97%
[16]
  residual activity: 92%
[17]
  residual activity: 95%
[18]
  residual activity: 89%

## COc1cc2c(cc1OC)-c1n[nH]c(Nc3cccc(F)c3)c1C2
[1]
  residual activity: 41%
[3]
  residual activity: 108%
[5]
  residual activity: 114%
[7]
  residual activity: 101%
[8]
  residual activity: 69%
[9]
  residual activity: 53%
[10]
  residual activity: 33%
[11]
  residual activity: 75%
[12]
  residual activity: 25%
[13]
  residual activity: 13%
[14]
  residual activity: 2%
[17]
  residual activity: 59%
[18]
  residual activity: 37%

## COc1cc2ncnc(Nc3cccc(Cl)c3)c2cc1OC
[1]
  residual activity: 105%
[2]
  residual activity: 123%
[3]
  residual activity: 86%
[4]
  residual activity: 109%
[5]
  residual activity: 118%
[20]
  residual activity: 112%
[6]
  residual activity: 122%
[9]
  residual activity: 73%
[10]
  residual activity: 50%
[11]
  residual activity: 60%
[12]
  residual activity: 16%
[13]
  residual activity: 111%
[14]
  residual activity: 41%
[15]
  residual activity: 100%
[16]
  residual activity: 101%
[17]
  residual activity: 24%
[18]
  residual activity: 8%
[19]
  residual activity: 52%

## c1ccc(-c2cnc(Nc3ccc(OCCN4CCCC4)cc3)s2)cc1
[1]
  residual activity: 30%
[2]
  residual activity: 111%
[3]
  residual activity: 105%
[20]
  residual activity: 112%
[6]
  residual activity: 70%
[9]
  residual activity: 80%
[10]
  residual activity: 36%
[11]
  residual activity: 10%
[12]
  residual activity: 4%
[13]
  residual activity: 64%
[14]
  residual activity: 16%
[15]
  residual activity: 108%
[16]
  residual activity: 103%
[17]
  residual activity: 75%
[18]
  residual activity: 55%
[19]
  residual activity: 58%

## NC(=O)Nc1sc(-c2ccc(F)cc2)cc1C(N)=O
[1]
  residual activity: 1%
[2]
  residual activity: 4%
[3]
  residual activity: 0%
[4]
  residual activity: 42%
[5]
  residual activity: 5%
[20]
  residual activity: 94%
[6]
  residual activity: 52%
[7]
  residual activity: 84%
[8]
  residual activity: 67%
[9]
  residual activity: 60%
[10]
  residual activity: 33%
[11]
  residual activity: 41%
[12]
  residual activity: 6%
[13]
  residual activity: 46%
[14]
  residual activity: 7%
[15]
  residual activity: 92%
[16]
  residual activity: 73%
